For two compounds, inhibition results are on record in ChEMBL document CHEMBL1961873, “Compounds: GSK PKIS; Assays: Nanosyn kinase panel” (2012).

Test [1] deals with T1, Inhibitor of nuclear factor kappa-B kinase subunit epsilon (Homo sapiens) (UniProt Q14164).
T1 sequence (whole entry): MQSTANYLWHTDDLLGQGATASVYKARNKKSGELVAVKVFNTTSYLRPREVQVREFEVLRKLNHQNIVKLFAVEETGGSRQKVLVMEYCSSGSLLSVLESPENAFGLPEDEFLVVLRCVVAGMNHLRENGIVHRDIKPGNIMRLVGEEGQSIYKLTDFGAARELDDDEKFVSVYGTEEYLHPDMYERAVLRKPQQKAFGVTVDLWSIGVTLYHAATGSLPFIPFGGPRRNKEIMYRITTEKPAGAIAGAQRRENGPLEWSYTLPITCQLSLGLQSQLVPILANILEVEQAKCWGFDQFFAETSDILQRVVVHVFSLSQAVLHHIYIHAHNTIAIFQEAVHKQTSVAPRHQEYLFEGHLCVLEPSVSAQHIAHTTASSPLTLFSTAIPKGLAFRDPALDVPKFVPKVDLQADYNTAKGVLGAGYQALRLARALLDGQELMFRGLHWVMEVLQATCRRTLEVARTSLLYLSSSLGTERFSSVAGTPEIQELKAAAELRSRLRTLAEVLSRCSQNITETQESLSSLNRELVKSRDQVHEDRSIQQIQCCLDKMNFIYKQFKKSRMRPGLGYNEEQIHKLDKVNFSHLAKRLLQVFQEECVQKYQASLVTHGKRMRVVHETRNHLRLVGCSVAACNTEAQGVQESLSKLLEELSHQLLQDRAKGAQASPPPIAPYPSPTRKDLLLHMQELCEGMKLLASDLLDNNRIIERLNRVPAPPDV
The conditions noted are these: at 1 µM.

The target of test [2] is T2, Serine/threonine-protein kinase Nek1 (Homo sapiens) (UniProt Q96PY6).
T2 sequence (whole entry): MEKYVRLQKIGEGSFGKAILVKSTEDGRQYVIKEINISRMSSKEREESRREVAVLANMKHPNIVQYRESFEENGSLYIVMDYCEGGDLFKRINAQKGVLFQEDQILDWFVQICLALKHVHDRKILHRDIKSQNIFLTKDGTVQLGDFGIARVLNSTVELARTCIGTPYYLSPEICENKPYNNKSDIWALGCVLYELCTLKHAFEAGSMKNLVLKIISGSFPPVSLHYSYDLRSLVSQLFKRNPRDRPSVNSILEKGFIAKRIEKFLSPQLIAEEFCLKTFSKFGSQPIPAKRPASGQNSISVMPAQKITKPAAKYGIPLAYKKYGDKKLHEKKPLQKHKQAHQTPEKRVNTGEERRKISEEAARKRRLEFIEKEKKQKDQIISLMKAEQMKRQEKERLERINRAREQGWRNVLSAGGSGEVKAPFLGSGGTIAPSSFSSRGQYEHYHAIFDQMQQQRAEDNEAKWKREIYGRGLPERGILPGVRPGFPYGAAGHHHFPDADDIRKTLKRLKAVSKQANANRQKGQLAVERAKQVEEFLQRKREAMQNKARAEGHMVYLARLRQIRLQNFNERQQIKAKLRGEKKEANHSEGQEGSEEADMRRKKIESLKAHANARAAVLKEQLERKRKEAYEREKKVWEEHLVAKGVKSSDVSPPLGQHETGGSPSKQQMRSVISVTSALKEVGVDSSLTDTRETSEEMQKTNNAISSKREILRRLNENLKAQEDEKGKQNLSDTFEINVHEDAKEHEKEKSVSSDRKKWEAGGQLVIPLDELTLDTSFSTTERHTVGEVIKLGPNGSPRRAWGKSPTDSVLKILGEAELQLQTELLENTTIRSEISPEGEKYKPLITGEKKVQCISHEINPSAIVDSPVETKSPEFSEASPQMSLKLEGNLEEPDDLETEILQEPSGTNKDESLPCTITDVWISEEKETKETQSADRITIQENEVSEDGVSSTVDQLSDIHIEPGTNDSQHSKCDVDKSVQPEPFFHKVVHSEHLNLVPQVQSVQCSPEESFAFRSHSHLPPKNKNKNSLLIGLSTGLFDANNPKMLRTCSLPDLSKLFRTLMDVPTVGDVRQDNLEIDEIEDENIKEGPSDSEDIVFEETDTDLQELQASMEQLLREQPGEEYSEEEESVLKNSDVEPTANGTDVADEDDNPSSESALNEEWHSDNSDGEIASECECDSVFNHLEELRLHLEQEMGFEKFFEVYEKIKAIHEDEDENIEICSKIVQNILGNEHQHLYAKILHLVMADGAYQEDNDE
The conditions noted are these: at 0.1 µM.

The target of test [3] is T2, Serine/threonine-protein kinase Nek1 (Homo sapiens). The note with it: at 1 µM.
The target in test [4] is T3, Serine/threonine-protein kinase Nek2 (Homo sapiens) (UniProt P51955).
T3 sequence (whole entry): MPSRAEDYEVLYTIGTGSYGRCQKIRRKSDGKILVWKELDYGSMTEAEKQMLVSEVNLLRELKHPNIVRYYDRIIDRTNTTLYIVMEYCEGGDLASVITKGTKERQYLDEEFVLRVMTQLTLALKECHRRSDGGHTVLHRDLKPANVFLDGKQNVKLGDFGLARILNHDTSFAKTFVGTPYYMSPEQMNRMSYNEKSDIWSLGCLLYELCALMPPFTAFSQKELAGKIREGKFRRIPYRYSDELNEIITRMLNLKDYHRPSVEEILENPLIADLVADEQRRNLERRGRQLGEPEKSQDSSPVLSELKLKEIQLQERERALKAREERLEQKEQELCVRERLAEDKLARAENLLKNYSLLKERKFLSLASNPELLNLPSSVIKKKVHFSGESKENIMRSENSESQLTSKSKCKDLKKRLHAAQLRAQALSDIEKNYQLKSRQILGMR
The note with it: at 0.1 µM.

Test [5] concerns the target T3, Serine/threonine-protein kinase Nek2 (Homo sapiens). The note with it: at 1 µM.
In test [6] the target is Serine/threonine-protein kinase Nek6 (Homo sapiens) (UniProt Q9HC98). The conditions noted are these: at 0.1 µM.
Chain of Serine/threonine-protein kinase Nek6 (Homo sapiens) (Q9HC98 whole entry): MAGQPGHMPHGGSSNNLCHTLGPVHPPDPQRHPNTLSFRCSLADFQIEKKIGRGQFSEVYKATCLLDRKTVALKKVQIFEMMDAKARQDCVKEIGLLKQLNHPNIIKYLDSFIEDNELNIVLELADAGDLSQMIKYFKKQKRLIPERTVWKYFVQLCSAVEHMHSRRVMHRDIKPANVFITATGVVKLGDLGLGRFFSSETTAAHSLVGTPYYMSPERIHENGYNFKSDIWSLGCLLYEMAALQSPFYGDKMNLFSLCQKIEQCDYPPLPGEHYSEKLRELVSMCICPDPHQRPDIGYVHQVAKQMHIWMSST
Test [7] has the same target. The conditions noted are these: at 1 µM.
In test [8] the target is Serine/threonine-protein kinase Nek7 (Homo sapiens) (UniProt Q8TDX7). The note with it: at 0.1 µM.
Chain of Serine/threonine-protein kinase Nek7 (Homo sapiens) (Q8TDX7 whole entry, looked up): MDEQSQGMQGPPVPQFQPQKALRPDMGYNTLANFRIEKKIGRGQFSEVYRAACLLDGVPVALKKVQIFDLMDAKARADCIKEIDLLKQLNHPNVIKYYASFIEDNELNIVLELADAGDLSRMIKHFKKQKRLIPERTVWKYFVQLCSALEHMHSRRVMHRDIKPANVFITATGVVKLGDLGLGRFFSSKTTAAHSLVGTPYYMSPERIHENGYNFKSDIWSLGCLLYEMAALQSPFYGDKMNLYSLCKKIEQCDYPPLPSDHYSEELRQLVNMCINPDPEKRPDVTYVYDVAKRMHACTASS
Test [9] shares this target. The conditions noted are these: at 1 µM.
Test [10] deals with T4, Serine/threonine-protein kinase Nek9 (Homo sapiens) (UniProt Q8TD19).
T4 sequence (whole entry): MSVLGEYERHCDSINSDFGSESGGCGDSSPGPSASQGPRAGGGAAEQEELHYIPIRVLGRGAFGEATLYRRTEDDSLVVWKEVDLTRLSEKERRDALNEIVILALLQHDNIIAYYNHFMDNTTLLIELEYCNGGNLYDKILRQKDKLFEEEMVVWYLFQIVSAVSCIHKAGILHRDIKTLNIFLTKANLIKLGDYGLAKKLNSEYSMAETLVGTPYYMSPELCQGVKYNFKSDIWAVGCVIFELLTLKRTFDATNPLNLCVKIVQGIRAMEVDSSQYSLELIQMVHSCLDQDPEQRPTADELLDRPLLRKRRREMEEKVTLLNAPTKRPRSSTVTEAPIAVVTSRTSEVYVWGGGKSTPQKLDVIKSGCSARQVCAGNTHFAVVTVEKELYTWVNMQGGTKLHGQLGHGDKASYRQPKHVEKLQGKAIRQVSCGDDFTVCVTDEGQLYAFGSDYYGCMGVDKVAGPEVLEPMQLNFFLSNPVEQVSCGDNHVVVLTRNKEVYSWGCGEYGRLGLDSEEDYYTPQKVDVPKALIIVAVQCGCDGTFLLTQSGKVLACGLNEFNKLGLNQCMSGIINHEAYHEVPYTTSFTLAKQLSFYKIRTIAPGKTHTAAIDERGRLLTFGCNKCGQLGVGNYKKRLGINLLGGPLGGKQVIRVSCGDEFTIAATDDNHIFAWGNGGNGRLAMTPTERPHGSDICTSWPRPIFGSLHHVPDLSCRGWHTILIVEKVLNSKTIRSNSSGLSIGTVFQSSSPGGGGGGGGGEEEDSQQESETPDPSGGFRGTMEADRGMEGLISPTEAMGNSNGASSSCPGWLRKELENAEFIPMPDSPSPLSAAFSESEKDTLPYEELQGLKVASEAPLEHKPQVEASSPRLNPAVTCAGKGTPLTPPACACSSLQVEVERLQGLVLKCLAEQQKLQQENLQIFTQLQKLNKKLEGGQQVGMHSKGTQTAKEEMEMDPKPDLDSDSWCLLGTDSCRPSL
The note with it: at 0.1 µM.

Test [11] deals with T4, Serine/threonine-protein kinase Nek9 (Homo sapiens). The conditions noted are these: at 1 µM.
Test [12] addresses Serine/threonine-protein kinase PLK1 (Homo sapiens) (UniProt P53350). The conditions noted are these: at 0.1 µM.
Test [13] shares this target. The conditions noted are these: at 1 µM.
The target in test [14] is T5, Dual specificity protein kinase TTK (Homo sapiens) (UniProt P33981).
T5 sequence (whole entry): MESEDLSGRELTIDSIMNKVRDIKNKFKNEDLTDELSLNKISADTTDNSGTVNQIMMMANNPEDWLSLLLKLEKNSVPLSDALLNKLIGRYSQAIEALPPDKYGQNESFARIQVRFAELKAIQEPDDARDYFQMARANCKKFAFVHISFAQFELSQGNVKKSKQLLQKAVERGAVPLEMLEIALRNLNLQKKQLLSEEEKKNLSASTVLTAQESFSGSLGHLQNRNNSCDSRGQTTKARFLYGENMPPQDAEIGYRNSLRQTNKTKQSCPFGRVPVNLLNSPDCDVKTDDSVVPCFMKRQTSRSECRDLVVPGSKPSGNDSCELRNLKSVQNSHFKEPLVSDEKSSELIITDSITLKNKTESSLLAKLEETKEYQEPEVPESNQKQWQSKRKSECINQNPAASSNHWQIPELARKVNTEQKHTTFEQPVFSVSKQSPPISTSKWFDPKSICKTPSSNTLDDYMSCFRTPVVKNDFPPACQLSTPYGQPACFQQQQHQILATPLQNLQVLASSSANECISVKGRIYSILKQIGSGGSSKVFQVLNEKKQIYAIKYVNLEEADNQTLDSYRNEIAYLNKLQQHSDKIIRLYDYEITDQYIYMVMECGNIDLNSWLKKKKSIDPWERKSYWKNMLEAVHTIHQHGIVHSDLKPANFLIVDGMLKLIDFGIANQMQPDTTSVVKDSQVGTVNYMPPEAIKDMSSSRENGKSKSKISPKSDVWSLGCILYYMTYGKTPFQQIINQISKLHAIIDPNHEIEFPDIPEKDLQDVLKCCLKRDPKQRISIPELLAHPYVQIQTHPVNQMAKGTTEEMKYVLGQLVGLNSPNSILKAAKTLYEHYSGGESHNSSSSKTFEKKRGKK
The note with it: at 0.1 µM.

For test [15], the system named is T6, Receptor-type tyrosine-protein kinase FLT3 (Homo sapiens), P36888 [D835Y].
T6 sequence (whole entry): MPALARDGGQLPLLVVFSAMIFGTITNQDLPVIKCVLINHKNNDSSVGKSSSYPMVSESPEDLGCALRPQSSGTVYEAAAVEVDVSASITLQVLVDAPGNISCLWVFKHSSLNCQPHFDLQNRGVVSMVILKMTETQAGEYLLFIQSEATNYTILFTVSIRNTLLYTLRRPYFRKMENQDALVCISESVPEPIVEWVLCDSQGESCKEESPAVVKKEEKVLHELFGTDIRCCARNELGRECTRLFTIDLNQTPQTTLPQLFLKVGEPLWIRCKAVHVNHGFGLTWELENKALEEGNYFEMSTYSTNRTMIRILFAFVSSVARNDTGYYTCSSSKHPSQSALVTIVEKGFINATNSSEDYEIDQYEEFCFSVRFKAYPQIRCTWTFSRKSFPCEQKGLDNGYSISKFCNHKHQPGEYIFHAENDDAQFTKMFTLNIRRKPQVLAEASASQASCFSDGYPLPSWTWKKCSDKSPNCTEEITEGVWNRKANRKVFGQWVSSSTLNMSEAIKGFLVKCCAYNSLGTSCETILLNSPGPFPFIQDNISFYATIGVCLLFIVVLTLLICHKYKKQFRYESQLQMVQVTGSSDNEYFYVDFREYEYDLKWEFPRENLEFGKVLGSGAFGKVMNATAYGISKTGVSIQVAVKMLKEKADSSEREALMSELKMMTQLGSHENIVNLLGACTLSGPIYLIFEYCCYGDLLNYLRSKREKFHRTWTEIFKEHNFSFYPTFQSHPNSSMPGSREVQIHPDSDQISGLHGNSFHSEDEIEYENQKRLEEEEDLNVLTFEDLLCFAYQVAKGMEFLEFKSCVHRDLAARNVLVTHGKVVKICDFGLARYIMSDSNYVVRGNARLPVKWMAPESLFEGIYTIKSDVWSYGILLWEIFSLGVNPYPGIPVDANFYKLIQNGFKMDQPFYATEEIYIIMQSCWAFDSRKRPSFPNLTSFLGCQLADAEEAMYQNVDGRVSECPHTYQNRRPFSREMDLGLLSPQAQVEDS
The conditions noted are these: at 1 µM.

For test [16], the target named is Vascular endothelial growth factor receptor 3 (Homo sapiens) (UniProt P35916). The conditions noted are these: at 0.1 µM.
Chain of Vascular endothelial growth factor receptor 3 (Homo sapiens) (P35916 whole entry): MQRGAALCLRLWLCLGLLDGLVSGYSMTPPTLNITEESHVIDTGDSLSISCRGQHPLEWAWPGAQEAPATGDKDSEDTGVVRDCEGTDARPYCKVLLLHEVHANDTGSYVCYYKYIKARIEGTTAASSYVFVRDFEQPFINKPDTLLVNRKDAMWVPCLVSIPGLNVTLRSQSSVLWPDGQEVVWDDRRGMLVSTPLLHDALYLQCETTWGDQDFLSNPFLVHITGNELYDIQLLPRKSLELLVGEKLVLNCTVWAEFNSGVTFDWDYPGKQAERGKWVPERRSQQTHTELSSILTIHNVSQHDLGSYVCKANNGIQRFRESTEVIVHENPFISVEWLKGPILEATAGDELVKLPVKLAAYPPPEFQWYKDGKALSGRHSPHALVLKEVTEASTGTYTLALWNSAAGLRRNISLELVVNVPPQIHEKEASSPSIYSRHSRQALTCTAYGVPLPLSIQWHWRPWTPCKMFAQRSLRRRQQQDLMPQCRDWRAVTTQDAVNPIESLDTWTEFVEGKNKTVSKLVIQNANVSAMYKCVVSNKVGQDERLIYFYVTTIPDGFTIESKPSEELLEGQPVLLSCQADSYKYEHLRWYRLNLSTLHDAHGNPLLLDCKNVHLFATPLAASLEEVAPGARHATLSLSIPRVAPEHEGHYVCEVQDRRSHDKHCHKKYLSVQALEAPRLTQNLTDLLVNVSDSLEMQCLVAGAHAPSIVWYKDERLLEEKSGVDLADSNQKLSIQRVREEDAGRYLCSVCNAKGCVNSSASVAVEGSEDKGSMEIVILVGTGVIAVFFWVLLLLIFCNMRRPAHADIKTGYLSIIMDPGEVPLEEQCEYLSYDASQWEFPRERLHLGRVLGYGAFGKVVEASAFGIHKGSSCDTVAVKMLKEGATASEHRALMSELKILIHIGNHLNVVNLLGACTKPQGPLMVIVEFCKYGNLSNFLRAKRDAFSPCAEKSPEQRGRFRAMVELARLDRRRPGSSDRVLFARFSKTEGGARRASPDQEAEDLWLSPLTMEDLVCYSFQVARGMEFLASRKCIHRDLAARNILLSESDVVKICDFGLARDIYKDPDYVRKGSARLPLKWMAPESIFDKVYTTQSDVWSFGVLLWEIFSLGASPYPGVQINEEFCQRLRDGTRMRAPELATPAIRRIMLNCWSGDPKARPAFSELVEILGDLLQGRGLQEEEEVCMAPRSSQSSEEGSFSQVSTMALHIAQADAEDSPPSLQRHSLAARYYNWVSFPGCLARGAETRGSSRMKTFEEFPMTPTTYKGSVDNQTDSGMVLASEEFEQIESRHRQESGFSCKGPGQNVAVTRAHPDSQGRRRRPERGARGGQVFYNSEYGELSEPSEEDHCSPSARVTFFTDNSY
Test [17] shares this target. The conditions noted are these: at 1 µM.
The target of test [18] is Macrophage colony-stimulating factor 1 receptor (Homo sapiens) (UniProt P07333). The note with it: at 0.1 µM.
Chain of Macrophage colony-stimulating factor 1 receptor (Homo sapiens) (P07333 whole entry): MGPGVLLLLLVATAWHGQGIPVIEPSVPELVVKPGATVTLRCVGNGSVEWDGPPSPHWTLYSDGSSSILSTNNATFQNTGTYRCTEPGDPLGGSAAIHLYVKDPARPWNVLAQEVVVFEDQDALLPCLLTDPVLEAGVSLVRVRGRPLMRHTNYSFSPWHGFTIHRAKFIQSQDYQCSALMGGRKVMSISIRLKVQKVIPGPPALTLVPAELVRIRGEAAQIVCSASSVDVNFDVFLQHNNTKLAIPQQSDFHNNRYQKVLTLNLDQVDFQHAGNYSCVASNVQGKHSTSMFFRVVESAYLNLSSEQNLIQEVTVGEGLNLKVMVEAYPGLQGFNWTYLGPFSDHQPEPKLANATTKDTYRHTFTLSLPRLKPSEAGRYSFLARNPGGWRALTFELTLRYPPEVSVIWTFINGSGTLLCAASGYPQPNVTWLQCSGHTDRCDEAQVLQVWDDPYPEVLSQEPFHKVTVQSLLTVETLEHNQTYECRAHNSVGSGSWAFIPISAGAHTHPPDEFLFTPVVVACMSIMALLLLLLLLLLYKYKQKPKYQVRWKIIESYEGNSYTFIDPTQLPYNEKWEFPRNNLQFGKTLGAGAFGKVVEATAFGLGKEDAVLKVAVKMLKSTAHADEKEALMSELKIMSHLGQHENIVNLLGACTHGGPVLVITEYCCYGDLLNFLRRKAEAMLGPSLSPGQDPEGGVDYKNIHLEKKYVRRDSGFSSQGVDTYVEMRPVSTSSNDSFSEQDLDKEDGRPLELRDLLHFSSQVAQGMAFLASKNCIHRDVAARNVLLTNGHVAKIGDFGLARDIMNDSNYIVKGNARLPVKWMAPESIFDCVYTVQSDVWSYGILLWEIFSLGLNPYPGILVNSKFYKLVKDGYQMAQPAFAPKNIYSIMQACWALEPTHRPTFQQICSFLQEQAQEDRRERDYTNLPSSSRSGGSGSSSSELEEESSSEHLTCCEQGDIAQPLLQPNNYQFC
For test [19] the target is unchanged. The note with it: at 1 µM.
The target in test [20] is Tyrosine-protein kinase Fyn (Homo sapiens) (UniProt P06241). The note with it: at 0.1 µM.
Chain of Tyrosine-protein kinase Fyn (Homo sapiens) (P06241 2-537 limits assumed): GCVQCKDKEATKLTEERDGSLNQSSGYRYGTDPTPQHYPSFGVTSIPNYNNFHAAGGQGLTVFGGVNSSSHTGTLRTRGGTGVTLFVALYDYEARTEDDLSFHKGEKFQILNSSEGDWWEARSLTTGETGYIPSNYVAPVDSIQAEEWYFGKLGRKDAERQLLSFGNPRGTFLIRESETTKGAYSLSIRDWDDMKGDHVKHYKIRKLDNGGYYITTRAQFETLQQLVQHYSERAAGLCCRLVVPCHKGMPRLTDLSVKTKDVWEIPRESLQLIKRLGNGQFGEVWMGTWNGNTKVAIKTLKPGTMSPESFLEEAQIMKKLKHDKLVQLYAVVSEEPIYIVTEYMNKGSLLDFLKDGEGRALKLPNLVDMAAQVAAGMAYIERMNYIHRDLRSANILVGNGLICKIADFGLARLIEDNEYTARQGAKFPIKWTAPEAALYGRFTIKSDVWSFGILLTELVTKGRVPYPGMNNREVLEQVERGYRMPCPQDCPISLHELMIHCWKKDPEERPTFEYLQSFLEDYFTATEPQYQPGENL

Chain of Serine/threonine-protein kinase PLK1 (Homo sapiens) (P53350 whole entry): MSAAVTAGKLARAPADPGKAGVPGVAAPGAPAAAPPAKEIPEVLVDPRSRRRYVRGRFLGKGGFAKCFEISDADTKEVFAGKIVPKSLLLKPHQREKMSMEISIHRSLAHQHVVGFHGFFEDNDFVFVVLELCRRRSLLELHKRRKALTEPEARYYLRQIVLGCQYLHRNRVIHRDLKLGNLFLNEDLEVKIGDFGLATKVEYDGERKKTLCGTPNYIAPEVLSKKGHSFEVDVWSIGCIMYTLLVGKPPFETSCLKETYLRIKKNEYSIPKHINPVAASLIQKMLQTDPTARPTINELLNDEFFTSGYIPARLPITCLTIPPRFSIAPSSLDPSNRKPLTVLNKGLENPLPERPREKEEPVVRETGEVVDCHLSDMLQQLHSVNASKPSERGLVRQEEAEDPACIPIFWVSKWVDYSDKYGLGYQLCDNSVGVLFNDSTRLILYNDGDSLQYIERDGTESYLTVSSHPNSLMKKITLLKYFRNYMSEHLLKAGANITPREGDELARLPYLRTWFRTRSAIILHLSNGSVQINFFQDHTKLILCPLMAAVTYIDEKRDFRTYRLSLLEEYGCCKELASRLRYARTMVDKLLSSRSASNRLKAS

For the compound `Nc1nccc(-c2c(-c3ccc(F)cc3)nn3cc(C(F)(F)F)ccc23)n1`, the inhibition – broadly, the drop in the measured response relative to a control, in per cent – was 0.39% in [1]; -0.26% in [2]; -0.62% in [3]; 0% in [4]; 1.3% in test [5]; 0.29% in test [6]. For the same compound, the inhibition is -2.61% in [7]; -1.44% in test [8]; 0.7% in [9]; 0.57% in test [10]; 0.92% in test [11]; 2.53% in test [12]. For the same compound, the inhibition in [13] is 0.4%; in test [14], 1.73%; in test [15] it was -4.89%; in [16], 0.03%; in test [17], -1.18%; in test [18], -4.62%. The inhibition in test [19] turned out to be 7.32%; in test [20], 0.43%.
As for `Oc1cccc(-c2nc(-c3ccccc3)[nH]c2-c2ccncc2)c1`, the inhibition in [1] is 4.72%; in test [2] it was 2.81%; in test [3] it was 3.39%; in [4], 3.98%; in [5], 4.3%; in [6], -0.13%. Moreover, the inhibition in test [7] stood at 4.45%; in test [8], 4.5%; in test [9], 5.32%; in [10], 9.92%; in [11] it was 6.73%; in test [12], 4.15%. The inhibition in [13] is 1.85%; in [14] it was 3.33%; in test [15], 22.4%; in [16], 7.41%; in [17], 30.4%; in [18], 1.63%. Besides, the figures for the inhibition in test [19] and in [20] were 5.02% and 3.67%, respectively.
